Consider twelve compounds from PubChem BioAssay (NCI).

Compounds without any hit were thinned out: in the full panel of roughly 83,000, 20% have a hit.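 Step 1: grow cells in 96-well plates. Step 2: add test compound at a single concentration. Step 3: incubate 48 h. Step 4: record percent growth.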 Unmarked numbers belong to inactive results. Calls of active or inactive are those of the source. The calls were made as follows: active = growth percent below 10; inactive = the rest.

The subject of the first experiment is LOX IMVI melanoma. The experiment in a line: NCI-60 one-dose screen, 48 h (100 = growth as untreated, 0 = no growth, -100 = all killed). As to conditions: 10 µM unless noted.
With `Cc1ccc(/C=N/Nc2nc(Nc3ccccc3)nc(Nc3ccc(S(N)(=O)=O)cc3)n2)cc1`, the growth is 54.9%.

On to `Cc1ccc(S(=O)(=O)NCCCNc2nc(Nc3ccc(N4CCN(C)CC4)cc3)nc3ccsc23)cc1`, for which the growth is -77.6% (active).

For the compound `CC(C)=CCC[C@](C)(O)[C@H]1CC[C@]2(C)[C@@H]1CC[C@@H]1[C@@]3(C)CC[C@H](N)C(C)(C)[C@@H]3CC[C@]12C`, the growth was -82.5% (active).

In the case of `NNc1nnc2nc(Nc3ccccc3)nc(Nc3ccc(S(N)(=O)=O)cc3)n12`, the growth is 97.3%.

Another experiment relates to SK-MEL-28 melanoma. Described as above. As to conditions: 10 µM unless noted.
As to `COCCOc1ccc2ncc(C#Cc3cncc(C(=O)Nc4ccc(CN5CCN(C)CC5)c(C(F)(F)F)c4)c3)n2n1`, the growth was -49.4% (active).

As for `CCOC(=O)c1c(N)c(C#N)cn1Cc1ccc(Cl)cc1Cl`, the growth is 92.6%.

Regarding `Cc1ccc(Nc2nc(SC(C)C)nc(-c3ccccc3)c2C#N)cc1`, the growth was 96.8%.

In the case of `O=C(CSc1nc2ccccc2c(=O)n1-c1ccc(Cl)c(Cl)c1)Nc1ccc(S(=O)(=O)Nc2ccc(Cl)nn2)cc1`, the growth is 96.3%.

Take `N#Cc1cnc2ccc(-c3cnc4n[nH]nc4c3)cc2c1N1CCc2cc(F)c(Cl)cc21`: the growth is 13.4%.

In the case of `CNC(=O)Nc1ccc(Nc2cc(-c3ccc(-n4cccn4)cc3)[nH]n2)c(C)c1`, the growth is 114%.

`CN1CCN(Cc2ccc(NC(=O)c3cncc(C#Cc4cnc5ccc(N)nn45)c3)cc2C(F)(F)F)CC1`: the growth was 41.2%.

On to `Cc1cc(=O)oc2cc(OCCCOc3ccc(/C=C/C(=O)Nc4ccc(Br)cc4)cc3)ccc12`, for which the growth is 86.6%.
